Pf Dd2 growth – Plasmodium falciparum Dd2 growth inhibition. Potency, µM (doses to about 28.9 µM), without a hit: top-dose activity, negative = inhibition, usual class: inhibitors. actives 4.3% (n = 120,000). P. falciparum Dd2 growth, SYBR Green, 72 h; active = well fitted inhibition curve with a large enough effect;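 note: plate controls were DMSO vehicle for no effect and reference drug for full effect; nearly all actives have a fitted effect of over 65% in size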
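Infected erythrocytes (Dd2, 0.3% parasitemia, 2.5% hematocrit final) are added to compound in RPMI-1640/Albumax II medium, grown 72 h at 37C in low oxygen, then lysed with saponin/Triton-X containing SYBR Green and read by fluorescence.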
Numbers without * were called inactive; i = inactive; [ ] = dose if it differs, or a comment. Only a selection was taken, and hits are over-represented in it overall. Potency is the fitted concentration of half-maximal effect.

SMILES	Pf Dd2 growth
CCN1CC(c2ccccc2)CC2(CCN(C(=O)N3CCCC3)CC2)C1 (configuration not stated)	-48.6%
Cc1ccccc1CSc1nc2c(sc3ccccc32)c(=O)n1CCCC(=O)NCCCOC(C)C	11.2µM*
O=S(=O)(Cc1ccccc1)N1CCC(Oc2ccc(-c3noc(C4CC4)n3)cc2)C1 (configuration not stated)	i[5.79 µM]
COc1ccc2c(c1)C=C(CN1CCCC(O)(CN(C)C)C1)CO2 (configuration not stated)	-15.7%
C1CC(c2noc(C3CC3)n2)CN1 (configuration not stated)	13.9%[5.79 µM]
O=C1NCc2ccccc2CC12CCCN(Cc1ccnc3ccccc13)C2 (configuration not stated)	-21.9%
COc1ccc(S(=O)(=O)c2c(C(=O)c3ccc(C)c(C)c3)cnc3ccc(F)cc23)cc1	-21.6%
O=C(NCc1cccnc1Oc1ccccc1F)c1cnc2ccccn12	-24.3%
COc1ccc(S(=O)(=O)N2Cc3ccccc3CC2C(=O)Nc2cccc(C)c2)cc1OC (configuration not stated)	-12.6%
CN(CC1CCOC1)S(=O)(=O)c1cccc(F)c1 (configuration not stated)	28.5%[5.79 µM]
CC(C)(C)OC(=O)N1CCC(c2c(C(=O)Nc3ccc4c(c3)OCCO4)cnn2-c2ccc(F)cc2)CC1	7.94µM*
Cc1cccc(OCC(=O)NC2CCc3nn(CC4CC4)c(=O)n3CC2)c1 (configuration not stated)	-16.4%
O=[S+]1([O-])NC2(CCN(Cc3ccc(C(F)(F)F)cc3)C2)CNc2ccccc21 (configuration not stated)	i
O=C1NC(=NC2CCCC2)C2(CCCN(Cc3ccccc3)C2)N1c1cccnc1 (configuration not stated)	-12.9%
CCCS(=O)(=O)N[C@@H]1CN(C)C[C@H]1CN(C)C	15.8%
COC(=O)c1ccc2nc(C[C@@H]3C[C@@H](C(C)C)[C@H](CNC(=O)N4CCOCC4)C=C3C)[nH]c2c1	12.6µM*
Cn1c(=O)c2c(c3ccccc31)OC(=O)CC2c1cccc(Cl)c1 (configuration not stated)	22.6%
COc1ccc(-c2n[nH]c3c2CC(=O)N(Cc2ccccn2)C3)cc1F	-15.8%[44.1 µM]
COCCN1CCC(N2CCN(S(=O)(=O)c3ccc(C)c(F)c3)CC2)C1=O (configuration not stated)	-22.6%
COc1ccc(C(=O)N2CCCC(CO)CCNC(=O)CC2)c(OC)c1 (configuration not stated)	-15.1%
COCC1CCN(C(=O)c2ccc(C)cc2F)C1 (configuration not stated)	-4.3%
CC(C)Cc1nc(NC(=O)C[C@H]2NC(=O)c3ccccc3NC2=O)n[nH]1	-5.8%
O=C1NN=C(c2cccnc2)C12CCN([S+](=O)([O-])c1cccc(C(F)(F)F)c1)CC2	-18.7%
COC(=O)c1ccc2nc(C[C@@H]3C[C@@H](C(C)C)[C@H](CNC(=O)CN(C)C)C=C3C)[nH]c2c1	-4.6%
Cc1nc2c(c(-c3ccc(Cl)cc3)n1)CCN(C(=O)c1ccccc1F)CC2	-15.3%
SMILES	Pf Dd2 growth
O=C1CC(c2ccccc2)N(C(=O)c2cccs2)CCCCCN1 (configuration not stated)	-7.1%
COCCN1C(=O)[C@@H]2C[C@@H](CN2C(C)C)Oc2ccccc21	-33.6%[44.1 µM]
CC(C)NC(=O)N1CCC2(CC1)CN(C(=O)c1ccc3[nH]ccc3c1)Cc1ccccc1O2	12.6µM*
O=C1Nc2ccccc2O[C@H]2C[C@@H]1N(C(=O)c1ccc(Cl)cc1)C2	-3.1%[44.1 µM]
Cc1cccc(CNC(=O)c2ccc3c(c2)N(C)C2CCCCN2C3=O)c1 (configuration not stated)	3.98µM*
CC[S+](=O)([O-])NC1CCN(C(=O)N2CC3CC(C2)[C@H]2CCCC(=O)N2C3)CC1 (some centres not stated)	8.3%
CC1=C(c2ccc(Cl)cc2)S(=O)(=O)N=C1N1CCN(c2cccc(C)c2C)CC1	-13.8%
O=C1CC(c2ccccc2)N(C(=O)CNC(=O)c2ccccn2)CCCCCCN1 (configuration not stated)	-6.0%
Cc1nn(CCNC(=O)Cn2cc(C)c(=O)[nH]c2=O)c(C)c1Cl	0.4%
Cc1cc(C)c(NC(=O)Cn2cccc2-c2nc(-c3ccc4c(c3)OCO4)no2)c(C)c1	10.5%
O=C(NCc1ccccc1Cl)c1cc2c(s1)-c1ccccc1SC2	-1.0%
Cc1ccc(O)c(CN2CCC(C3(c4ccccn4)NC(=O)NC3=O)CC2)c1 (configuration not stated)	-18.7%
O=C1CO[C@H]2CN(Cc3c[nH]c4ccccc34)C[C@H]2N1	-21.0%[44.1 µM]
COCCCN1C(=O)c2[nH]nc(-c3cc(C)ccc3O)c2C1c1ccc(F)cc1 (configuration not stated)	-29.2%
Cc1ccc(CN2CCn3c(nnc3[C@@H]3C[C@@H](O)CN3Cc3cccnc3)C2)o1	9.8%
OCC1(CC2CC2)CCCN(Cc2cccc(OCc3ccccn3)c2)C1 (configuration not stated)	5.62µM*
COCCNC(=O)c1nc(-c2cccc(C(F)(F)F)c2)c2cnccn12	10µM*
Cc1ccc(NC(=O)Cn2ccn3nc(-c4ccc(F)cc4)c(CO)c3c2=O)cc1C	-20.6%
COc1ccc(NC(=O)CSC2=Nc3ccccc3C3=NC(CCC(=O)NCc4ccc(F)cc4)C(=O)N23)cc1Cl (configuration not stated)	11.2µM*
CCOc1cccc(CNC(=O)C2CCN(C(=O)c3ncn4c3COC(c3ccccc3)C4)CC2)c1 (configuration not stated)	19.0%
O=C(C[C@@H]1C[C@H]2O[C@H](CNC3CCCC3)[C@@H](O)[C@H]2O1)N1CCC(F)(F)C1	13.1%[44.1 µM]
CCc1noc([C@@H]2CC(F)(F)CN2C(=O)c2ccnn2C)n1	9.4%
COc1ccc(-c2nn(-c3ccccc3)cc2C(=O)Nc2ccccc2OC)cc1	i
O=C(Cn1ncc2ccccc2c1=O)NC1CCCc2c1[nH]c1c(Cl)cccc21 (configuration not stated)	-4.5%
CC(C)CNC(=O)N1CCC2(CC1)CC(N(C)Cc1ccccc1)CCO2 (configuration not stated)	16.4%
SMILES	Pf Dd2 growth
COc1cccc(CNC(=O)[C@@H]2C[C@@H](O)CN2C2CCN(C(=O)c3cccs3)CC2)c1	8.91µM*
COc1ccc(S(=O)(=O)c2cn(C)c3ccc(C)cc3c2=O)cc1	21.3%
COCCCN1CC2(CCN(C(=O)C(=O)c3cccn3C)CC2)CC1=O	7.9%
Cc1ccc(S(=O)(=O)c2nc(S(=O)(=O)c3ccc(C)cc3)c(NCCCOC(C)C)s2)cc1	2.24µM*
Cc1noc(C)c1[S+](=O)([O-])N1CCCC(c2nn(-c3ccc(F)cc3)c(=O)[nH]2)C1 (configuration not stated)	8.8%
COc1ccc(NS(=O)(=O)c2cc3c(cc2C)NC(=O)CO3)c(OC)c1	4.0%
COc1ccc(Cc2c(C)nn(-c3nc(C)c(C(=O)Nc4ccc(C)cc4C)s3)c2C)cc1	-12.8%
Cc1ccc(CCNC(=O)c2ccc3c(Cl)c4c(nc3c2)CCCC4)cc1	-4.3%
Cc1ccc(C)c(CN2C(=O)c3ccccc3Sc3ccc(C(=O)NCCCOC(C)C)cc32)c1	-16.2%
Cc1ccc(NC(=O)Cn2c(N(C)Cc3ccccc3)nc(C)cc2=O)c(C)c1	i
CC(C)c1ccc(NC(=O)c2ccc3c(c2)CCN3S(=O)(=O)c2ccccc2)cc1	8.91µM*
CCOC(=O)c1c(C)oc2nc(C)nc(N3CCN(c4ccc(C)cc4C)CC3)c12	0.5%
C=CCOC(=O)C1=C(C)N(Cc2cccc(Cl)c2)C(=O)CC1c1ccccc1Cl (configuration not stated)	-23.7%
FC1(F)CN[C@H](c2nc(C3CC3)no2)C1	i
Cc1ncoc1C(=O)N1CCCN(C(=O)C2CC2)C(c2ccccc2)CC(=O)NCC1 (configuration not stated)	-0.2%
O=C(c1ccc(Cl)cc1)N1CCC(c2n[nH]c(=O)n2-c2ccccc2)CC1	32.8%
CCOc1ccccc1NC(=O)N1CCC(OC2CCN(S(C)(=O)=O)CC2)CC1	3.9%
Cc1ccsc1CN1CCCC2(Cc3ccccc3CNC2=O)C1 (configuration not stated)	-26.9%

Assay outcomes deposited in PubChem BioAssay by National Center for Advancing Translational Sciences (NCATS).
